Assay outcomes: PubChem BioAssay, Broad Institute
aSyn 5UTR act: Activators via SNCA 5'UTR binding, MLPCN; AID 1814, 2009; activity score, % (tested at 7.5 µM), hits read low; alpha-synuclein 5'UTR reporter, activators screen; 300,000 tested, 7.1% active; in the data active = activity score below about -60%
Numbers stand for hits; n = inactive. Only a sample is shown.

SMILES	aSyn 5UTR act
Cc1ccc(OC/C(=N\O)C(C)(C)C)c([N+](=O)[O-])c1	-77.1
O=C(N/N=C/C(Br)=C/c1ccccc1)C(O)c1ccccc1 (stereo not drawn)	-74.3
O=C(Nc1nc(-c2ccccc2)cs1)Nc1ccc(F)cc1F	-63.4
Fc1ccc(NCc2cn3ccccc3n2)cc1	-174
O=C(c1ccc(-c2nnc(-c3ccccc3)o2)cc1)N1CCCCCC1	-68
S=C(NCc1ccccn1)Nc1ccccc1Cl	-115.3
Cc1ccc(N=Cc2ccc(O)cc2O)cc1F	-84
COc1cccc(OCc2cc(C(=O)NCc3ccc4c(c3)OCO4)no2)c1	-71
COc1cccc(N/C(C)=C/C(=O)c2ccc(Br)cc2)c1	-172
CCCN(CCC)CCNC(=O)c1cc2c(=O)n(CC)c3ccccc3c2s1	-174
O=C(Nc1ccc2c(c1)OCO2)c1cc(-c2ccc(O)cc2)on1	-158
COCCNC(=O)/C(C#N)=C/c1ccc(OCc2ccccc2)cc1	-140.7
CCc1nnc(NC(=O)/C=C/c2cccs2)s1	-160
Cc1ccc(NCC(=O)c2ccc(C)cc2)cc1	-125.0
COCCCNc1nc(N)c([N+](=O)[O-])c(Nc2cc(OC)ccc2OC)n1	n
Cc1nnsc1C(=O)N/N=C/c1ccc2ccccc2c1O	n
FC(F)Oc1ccc(N=C2SCC3CCCCN23)cc1 (stereo not drawn)	-206.2
CCCC(=O)Nc1nnc(-c2ccc3c(c2)OCO3)s1	-141
O=C(Nc1ccc2sccc2c1)c1ccc(Cl)s1	-198
O=S(=O)(c1ccc(OCc2nc3ccccc3s2)c(Cl)c1)N1CCOCC1	-141
COc1ccc(N/C(C)=C/C(=O)c2ccccc2)cc1	-151
CCn1c(=S)[nH]c2scc(-c3cccs3)c2c1=O	-72.3
Cc1cc(O)c(NC(=O)c2ccc(Br)o2)cc1C	-178
Cc1cc(C(=O)N/N=C2\CCCc3ccccc32)c(C)o1	-126
COc1ccc2c(c1)NC(=O)CC(c1ccccc1)=N2	-71.6
SMILES	aSyn 5UTR act
FC(F)(F)c1ccc(NC(=S)NC2CCCCC2)cc1	-78
O=C(N/N=C(\c1ccccc1)c1ccccn1)c1cccc([N+](=O)[O-])c1	n
Cc1ccc(OC(=O)c2sc3ncn(C)c(=O)c3c2C)cc1	-120
CCOC(=O)C1(Cc2ccc(OC)cc2)CCN(C(=O)c2ccc3[nH]ccc3c2)CC1	-127.1
O=C(Nc1ccccc1N1CCOCC1)c1ccc2ccccc2n1	-118.2
CCc1ccc(S(=O)(=O)/N=C2\C=C(Nc3ccc(O)cc3)C(=O)c3ccccc32)cc1	n
COc1ccc(/C(C)=N/NC(=O)c2ccccc2N)cc1	-92
CN=Cc1nc(-c2ccccc2)oc1O	-97.0
Cc1cccc(Nc2cc(C)c3c(O)cccc3n2)c1C	-101
CC(C)OC(=O)c1cc2ccccc2[nH]1	-84.5
CCC(=O)Oc1ccc(-c2cnc3ccccc3n2)cc1	-99
Cc1c(/C(O)=C2/C(=O)C(=O)N(CCN3CCOCC3)C2c2cccs2)cnn1-c1ccccc1 (stereo not drawn)	-155
CSc1nc(Cl)cc(Nc2ccc(O)cc2)n1	-79
N#Cc1cc2c(nc1SCc1ccncc1)CCC2	-95.1
CN(C)c1ccc(NC(=O)Nc2ccc3snnc3c2)cc1	-115
COc1ccc(OC)c(-c2cc(C3CCN(c4cc(Cl)nc(N)n4)CC3)[nH]n2)c1	n
Cc1nc(-c2ccc(NC(=O)Cc3ccccc3)cc2)cs1	-163.8
COc1ccc(-c2nnc(SC)o2)c(OC)c1	-85
COc1ccc(OCc2nc(N)nc(Nc3ccc(C)cc3)n2)cc1	-68.7
Cc1cccc(OCC(=O)O/N=C(\N)c2ccccn2)c1C	-172
O=C(Nc1ccccc1OC(=O)c1ccc(Cl)cc1)c1ccc(Cl)cc1	-343
Cc1c(C(=O)Nc2cccc([N+](=O)[O-])c2)csc1-c1ccccc1	-130
Cc1cc(NC(=O)c2ccccc2)ncc1NC(=O)c1cccs1	-103
Cc1nnc(SCc2ccc(F)cc2Cl)s1	-81
CC(=O)c1cccc(NC(=O)CSCc2ccccc2)c1	-99.6
SMILES	aSyn 5UTR act
Cc1cc(C)n2ncc(C(=O)Nc3ccc(Cl)c(Cl)c3)c2n1	-105.6
O=C(Nc1nnc(SCc2ccc(F)cc2)s1)c1ccc2ncsc2c1	-100
Cc1cc(C)n2c(Br)c(CSc3nc4ccccc4o3)nc2n1	-87
Cc1ccc(C(=O)OCc2nc3ccccc3s2)o1	-103
Cc1nc2ccc(NC(=O)Cc3cccs3)cc2s1	-148
COC(=O)c1ccccc1NC(=O)c1noc2c1CCCC2	-79
COc1ccc(C2=NN(c3ccccc3)C(c3ccc(OC)c(OC)c3)C2)cc1 (stereo not drawn)	-76
Cc1cc(C)c2nc(NNC(=O)c3ccc(S(=O)(=O)N4CCCC(C)C4)cc3)sc2c1 (stereo not drawn)	n
O=C(c1cc2ccccc2oc1=O)N(Cc1ccc(F)cc1)C1CCS(=O)(=O)C1 (stereo not drawn)	-120.6
Cn1cccc1-c1nc2ccc([N+](=O)[O-])cc2[nH]1	-175
CC(CNC(=O)c1ccc(OC2CCN(Cc3ccccn3)CC2)cc1)c1ccccc1 (stereo not drawn)	-97
